RORgamma inh: blocks mouse ROR gamma transcriptional activity. Potency, µM (doses to about 53.6 µM), for the others: at the top dose activity change, negative = inhibition, most hits filed as inhibitors. Drosophila S2 Gal4-RORgamma UAS-luciferase reporter, 20 h. P51450. 310,000 compounds, 5.4% hits; further: potency means the concentration at half of the fitted maximal effect; nearly all actives have a fitted effect of over 60% in size
Target sequence (P51450 whole entry, looked up, the tested form may be a part): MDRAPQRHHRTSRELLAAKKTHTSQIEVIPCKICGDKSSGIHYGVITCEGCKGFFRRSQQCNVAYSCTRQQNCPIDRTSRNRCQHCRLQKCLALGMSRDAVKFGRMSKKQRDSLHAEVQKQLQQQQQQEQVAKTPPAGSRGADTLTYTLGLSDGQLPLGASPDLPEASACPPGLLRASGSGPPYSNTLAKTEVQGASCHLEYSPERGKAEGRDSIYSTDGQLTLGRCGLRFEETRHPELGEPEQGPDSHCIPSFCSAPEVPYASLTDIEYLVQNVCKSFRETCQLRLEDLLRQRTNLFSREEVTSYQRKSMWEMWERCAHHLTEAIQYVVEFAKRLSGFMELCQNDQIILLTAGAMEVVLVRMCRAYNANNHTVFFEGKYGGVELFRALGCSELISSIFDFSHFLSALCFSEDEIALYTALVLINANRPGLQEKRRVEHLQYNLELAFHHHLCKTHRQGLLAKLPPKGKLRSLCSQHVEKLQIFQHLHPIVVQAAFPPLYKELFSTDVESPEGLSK
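ROR gamma transcriptional activity was tracked as Gal4-UAS luciferase output in stably transfected Drosophila Schneider cells, with compound added 1 hr before 700 uM copper sulfate induction and a 20 hr ambient-temperature incubation.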
CtBP-E1A blk: blocks the CtBP interaction with E1A | 340,000 compounds, 0.49% hits | AID 651724 | activity change, % (test concentration not listed) | AlphaScreen GST-E1A/His-CtBP binding, 1536-well; stronger effect = lower value; in the data active means activity change below about -65%; inconclusive means mostly about -30% to -63%
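Homogeneous bead-based format: GST-tagged E1A captured on glutathione donor beads, His-tagged CtBP on nickel acceptor beads; compounds precede bead addition by 2 h at 37 °C.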
Six1-Eya2 inh: inhibitors of human Six1/Eya2 interaction; AID 651725; Q15475+O00167; 360,000 compounds, 0.56% hits; AlphaScreen GST-Six1/His-Eya2 binding, biochemical; stronger effect = lower value; activity change, % (concentration not given with the values); in the data active means activity change below about -65%; inconclusive means mostly about -30% to -63%
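AlphaScreen luminescence read after one hour at 37 °C in darkness. Pin-transferred compounds met GST-Six1 and His-Eya2 protein (5X stock 250 nM/500 nM) plus glutathione donor and Ni-chelate acceptor beads (5X, 50 ug/mL).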
PKM2 act: PKM2 (human) enzyme activation. 260,000 compounds, 0.34% hits. purified PKM2, Kinase-Glo ATP luminescence, activation; response scale: 0% is enzyme alone, no compound. AID 1631. P14618. Potency, µM (series often up to 57.5 µM), for the others: top-dose activation, hits mostly activators; further: potency means the concentration at half of the fitted maximal effect; nearly all actives have a fitted effect of over 55% in size
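Purified hPK-M2 (>95%) run at intermediate activity with 0.1 mM ADP and 0.5 mM PEP in 50 mM imidazole pH 7.2, KCl, MgCl2; 1 h room temperature. ATP formed read by Kinase-Glo luminescence; normalized to uninhibited and no-enzyme controls.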
VP16 counter: Gal4-VP16 reporter inhibition counter-screen | Drosophila S2 Gal4-VP16 UAS-luciferase, luminescence, 20 h | Potency, µM (highest dose often 53.6 µM), without a hit: at the highest dose activity, negative = inhibition, most hits filed as inhibitors | 310,000 compounds, 3.5% hits;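 further: Gal4-VP16 expression switched on by copper sulfate through the metallothionein promoter; potency means the concentration at half of the fitted maximal effect; nearly all actives have a fitted effect of over 50% in size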
* hit, by the source's call; ? = inconclusive; . = no result shown; [ ] = remark or other dose. An excerpt weighted towards active compounds, which were near 5.6% of everything screened. Unless noted, the call rests on the fitted dose curve; in most records, active means well fitted curve in the direction sought with a large enough effect; inconclusive means small, poorly fitted or top-dose-only effect, or another doubt; inactive means no such curve, though single readings can be large; an effect the other way counts as inactive or inconclusive. On the % scale 0 is the no-effect control and ±100 the full control effect.

SMILES | RORgamma inh | CtBP-E1A blk | Six1-Eya2 inh | PKM2 act | VP16 counter
CC(C)=NOc1nc(N(C)C)nc(N2CCOCC2)n1 | 2% | 2 | -7 | 7% | -5%
Cc1cnc(C(=O)Nc2ccccc2-c2ccc(C)o2)cn1 | 7.1µM* | 4 | ? | 6% | ?
O=C(Oc1ccc2c(c1)OCC2=O)c1ccc(Cl)cc1 | 23% | -14 | -66* | 2% | 0%
COc1cccc(C(=O)NCCS(=O)(=O)N2CCN(C(=O)c3ccco3)CC2)c1 | . | -14 | 9 | . | .
O=C1C=CC(=O)C(C2=C3C(=O)N(CCc4ccccc4)CC(=O)N3CCC2)=C1 | ? | -1 | ? | -36% | 7.9µM*
O=C1CC(SCc2nc3ccccc3[nH]2)C(=O)N1c1ccc(Cl)cc1 (stereo not drawn) | 3.5µM* | -20 | -19 | 14% | 6.3µM*
COC(=O)c1cnn(-c2ccccc2)c1/C=N/NC(=S)Nc1ccc(Cl)cc1 | 0.45µM* | -1 | -15 | -2% | 2µM*
Cc1ccc(NS(=O)(=O)c2c(C)nc3sccn3c2=O)cc1C | ? | 5 | 5 | 4.5µM* | 0%
CCCn1c(C2CCCN2c2nc(-c3cccc(Br)c3)cs2)nc2ccccc21 (stereo not drawn) | 2.5µM* | -8 | -4 | 0% | ?
Nc1nc(-c2cccs2)c(-c2cccs2)s1 | -8% | -9 | -7 | . | 6%
O=C(Nc1nccs1)c1ccc(COc2c(F)c(F)cc(F)c2F)cc1 | 11µM* | . | -10 | . | -13%
O=C1CCC[C@H]2OC12[C@@H](O)CCc1ccccc1 (stereo partly drawn) | -18%[10 µM] | . | . | . | -10%[10 µM]
CC(C)c1ccc2[nH]c(O)c(N=NC(=O)c3cccc(S(=O)(=O)Nc4ccccc4Cl)c3)c2c1 | 16% | -20 | ? | -11% | -12%
Cc1ccc(S(=O)(=O)/N=C(\N)Nc2nc(C)c3cc(C)ccc3n2)cc1 | 16% | -28 | -26 | 1% | -4%
C#CCn1c(=O)c2c(nc(/C=C/c3cccc(OC)c3)n2C)n(CCCO)c1=O | 23% | . | . | . | -1%
CN(c1ccccc1)S(=O)(=O)c1ccc(NC(=O)c2ccc(-c3ccccc3)cc2)cc1 | ? | 9 | -2 | 2% | -17%
NC(=S)N/N=C1\CC(n2nnnc2-c2ccccc2)C2COC1O2 (stereo not drawn) | ? | 1 | 0 | 0% | ?
CCOC(=O)CNc1oc(-c2ccccc2)nc1-c1ccccc1 | 6% | . | . | . | -14%
O=c1c(N=Nc2ccc(O)cc2)c(-c2ccccc2)[nH]n1-c1ccc([N+](=O)[O-])cc1 | -1% | -10 | -19 | -1% | -2%
Cc1ccc(Cl)cc1NC(=S)NCc1cccn1C | 7.1µM* | -12 | -15 | 6% | 7.9µM*
CCCn1c(/C=N/Nc2nc3ccccc3[nH]2)nc2ccccc21 | 2µM* | -18 | -10 | 2% | 3.2µM*
COc1cccc(NC(=S)Nc2ccc(O)cc2)c1 | -29% | 0 | -3 | -2% | 7%
CN(CCOc1ccccc1)C(=O)C1CCC(=O)N(CCc2ccc(Cl)cc2)C1 (stereo not drawn) | ? | 10 | 1 | 2% | 23%
S=C(NCc1ccco1)N1CCN(C(c2ccccc2)c2ccccc2)CC1 | 13µM* | 4 | -7 | -1% | ?
COc1ccc(Sc2cc(C(F)(F)F)nc(-c3ccccn3)n2)cc1 | 4µM* | -3 | 6 | 1% | 11µM*
SMILES | RORgamma inh | CtBP-E1A blk | Six1-Eya2 inh | PKM2 act | VP16 counter
O=C(O)CC(C(=O)O)N1C(=O)/C(=C/c2ccc(-c3nc4ccccc4s3)o2)SC1=S (stereo not drawn) | 2% | ? | -77* | -1% | -4%
CCc1ccccc1NC(=S)NN | 11µM* | . | . | -2% | ?
COc1cccc2cc(C(C)N(CCCN3CCOCC3)C(=O)Nc3ccccc3)oc12 (stereo not drawn) | 2% | 1 | 5 | -33% | -3%
NS(=O)(=O)c1cnccc1NCCc1ccccc1 | . | -1 | -3 | . | .
CCc1cccc(C)c1NC(=O)Nc1c(Br)cnn1C | -8% | . | 2 | . | -2%
COc1ccc(OC)c2[nH]c(C(=O)N/N=C/c3ccccc3O)cc12 | 4µM* | . | -74* | . | 5µM*
O=C(NNC1=C(C(=O)C(F)(F)F)CCC1)c1cccc(O)c1 | 5µM* | -11 | -12 | -13% | 3.5µM*
Cc1nn2c(N3CCN(C)CC3)c3c(nc2c1-c1ccccc1)CCCC3 | -10% | 0 | 16 | -2% | 3%
Cc1ccsc1C(=O)N1CCC1(C)C(=O)NS(=O)(=O)c1ccc(C#N)cc1 (stereo not drawn) | . | 2 | 5 | . | .
O=C(N/N=C/c1cc([N+](=O)[O-])ccc1O)NC12CC3CC(CC(C3)C1)C2 | 3.5µM* | -11 | -7 | 7% | ?
Cn1c(=O)oc2cc(S(=O)(=O)Nc3ccc4c(c3)OCO4)ccc21 | 13%[10 µM] | -10 | -2 | 7.9µM* | 3%
C=CCn1c(CNc2ccccc2)nnc1SCC(=O)N/N=C/c1ccccc1O | 10µM* | ? | -72* | -7% | 16µM*
COC(=O)c1ccc(S(=O)(=O)N2Cc3ccccc3C2)cc1 | -5% | . | 4 | 16% | -5%
O=C(Nc1nnc(-c2cccnc2)o1)c1ccccc1Cl | 8.9µM* | -2 | 1 | 0% | ?
COc1ccc(-c2nnc(Nc3ccc(CC(N)=O)cc3)c3ccccc23)cc1 | 30% | 3 | 0 | -11% | -5%
OC(CNCCN1CCNCC1)Cc1ccccc1 (stereo not drawn) | . | -1 | -4 | . | .
Fc1ccc(-c2cc3nc4c(c(N5CCOCC5)n3n2)CCCC4)cc1 | 3.2µM* | 8 | 12 | 0% | -11%
COc1ccc(CN2C(=O)c3ccccc3C2c2nnnn2-c2c(C)cccc2C)cc1OC (stereo not drawn) | . | -1 | 15 | . | .
NC(=S)n1[nH]c(-c2ccccc2)c(N=Nc2ccccc2C(=O)N2CCOCC2)c1=O | 2µM* | -5 | 1 | -14% | -14%
O=C(N/N=C/c1ccccc1)c1ccc2c(c1)OCO2 | ? | 3 | 1 | -1% | 11µM*
COc1ccc(CCN2CC(C(=O)NCCc3cnn(C)c3)CCC2=O)cc1 (stereo not drawn) | 6% | 2 | 5 | 0% | -2%
CC(C)Cn1c(-c2nn(C)cc2Cl)n[nH]c1=S | 11µM* | 1 | -1 | 0% | ?
COc1c(-c2coc3cc4c(cc3c2=O)CC(OC(C)=O)C(C)(C)O4)ccc2c1C=CC(C)(C)O2 (stereo not drawn) | 2.5µM* | . | . | . | 1.3µM*
C/C(=N\Nc1nc2ccccc2[nH]1)c1cc2ccccc2o1 | 4.5µM* | -18 | -6 | -18% | 3.5µM*
Cc1ccccc1CNc1nnnn1C | 12% | 0 | 23 | 1% | -8%
O=C(CC(=O)c1cc(Cl)ccc1O)c1ccccc1 | ? | 11 | -5 | 4% | 11µM*
Cc1cc(F)ccc1S(=O)(=O)N1CCCOC1CNC(=O)C(=O)NCc1ccncc1 (stereo not drawn) | -2% | 7 | 5 | 0% | 7%
COc1ccc(CCNC(=S)NC(=O)c2cccc([N+](=O)[O-])c2)cc1OC | 13µM* | -13 | -17 | -7% | 16µM*
